The structures appear in SMILES notation. Out of some 2,300 compounds screened, about 2,100 (91%) were called active.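 How the source made its calls: active means compounds raising the signal whose fitted half-maximal concentration is at or below their top tested dose (cut at about 25 µM in these data); inconclusive means flat fit at 30 to 70% activity, or a poor fit; inactive means the rest.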 The set was probably picked from earlier hits. These entries were drawn from the full list. Entries with a potency or affinity are not part of this list.

Here are results for 68 compounds from PubChem BioAssay AID463229 (Broad Institute, 2010).

The test is described as follows: cytokine-free beta-cell viability effect – INS-1E rat cells, ATP luminescence, cherry pick, counter-screen for beta-cell apoptosis protection project, dose response (AID 463229). As to conditions: INS-1E rat beta cells, no cytokines, CellTiter-Glo ATP, 48 h; series mostly up to 26 µM.
As for `CCOc1ccc(/C=N/Nc2ccc(Cl)nn2)c(O)c1`, the compound was called inactive.

Consider `Cc1cc(C)nc(OC(=O)c2ccc(Cl)cc2Cl)n1`, for which the compound was classed as inactive.

With `Cc1ccc(C(=O)O/N=C/c2c(N3CCOCC3)n(C)c3ccccc23)cc1`, the compound was called inactive.

As for `Cc1ccc2c(C)ccc(O)c2n1`, the compound was called inactive.

Take `CCCNC(=O)c1c(N)n(-c2cccc(OC)c2)c2nc3ccccc3nc12`: the result was inactive.

For `CC(=O)Nc1ccc(C2=CC(=O)C[C@H](c3ccc4c(c3)OCO4)C2)cc1`, the compound was called inactive.

On to `FC(F)(F)c1ccccc1NC(=S)N1CCc2ccccc2C1`, for which the call was inactive.

As for `Fc1ccc(Oc2nc(-c3ccccn3)nc3ccccc23)cc1`, the outcome was inactive.

Regarding `O=C(CCCN1C(=O)/C(=C/c2ccccc2)SC1=S)NCCCn1ccnc1`, the outcome was inactive.

In the case of `O=[N+]([O-])c1ccc(/C=N/Nc2ccnc3cc(Cl)ccc23)o1`, the compound was classed as inactive.

Take `CC1(C(=O)OCC(=O)N2c3ccccc3Sc3ccccc32)CC1(Cl)Cl` (stereo not drawn): the outcome was inactive.

Turning to `Nc1ccc2nn(-c3cccc4ccccc34)nc2c1`, the result was inactive.

In the case of `CC(=O)Cc1cc(O)c2ccccc2c1OC(=O)c1ccc(Br)cc1`, the outcome was inactive.

As to `Cc1cc2cc(CN3C(=O)c4ccccc4C3=O)ccc2n1C`, the result was inactive.

As for `Cc1ccc(NC(=O)c2c(-c3c(F)cccc3Cl)noc2C)cc1F`, the compound was classed as inactive.

For `O=C1/C(=N\S(=O)(=O)c2cccs2)C([n+]2ccc(CCCc3ccccc3)cc2)=C([O-])c2ccccc21`, the outcome was inactive.

`CC(C)(C)c1cc[n+](C2=C([O-])c3ccccc3C(=O)/C2=N\S(=O)(=O)c2ccccc2)cc1`: the outcome was inactive.

With `Cc1ccccc1Nc1c(-c2ccccn2)nc2c(C)cccn12`, the call was inactive.

`COc1cc(NC2CCCCC2O)c2nc(-c3ccc(Cl)cc3)ccc2c1` (stereo not drawn): the compound was classed as inactive.

Turning to `COc1ccc(NC(=O)CN(C)C(=O)/C=C/c2ccc(S(=O)(=O)N3CCCCCC3)cc2)cc1`, the compound was classed as inactive.

For the compound `CC(C)C[C@H]1CN=C(Nc2ccccc2)N1CCC(C)c1ccccc1` (stereo partly drawn), the outcome was inactive.

Take `CCC(CC)C(=O)c1c[nH]c(C(=O)NCc2ccccn2)c1`: the compound was called inactive.

As for `O=C(Cc1ccc([N+](=O)[O-])cc1)Nc1cccnc1`, the outcome was inactive.

As for `Cc1ccc(C)c(NS(=O)(=O)c2ccc(OCC(=O)NCc3cccnc3)cc2)c1`, the compound was classed as inactive.

`C/C(=N\NC(N)=S)c1ccncc1`: the compound was called inactive.

As to `O=C(NNC(=O)c1ccccc1OCc1ccccc1)c1ccccc1O`, the call was inactive.

`C/C(Cn1nnc([N+](=O)[O-])n1)=N\NC(=O)c1ccccc1Cl`: the compound was called inactive.

For the compound `Clc1ccc(SCc2cc(N3CCOCC3)nc(-c3ccccn3)n2)cc1`, the compound was classed as inactive.

Regarding `CCN(CC)C(=O)C1CCCN(C(=S)Nc2cccc3ccccc23)C1` (stereo not drawn), the compound was called inactive.

Take `CC(C)(C)C(=O)NC(Nc1cccc2cccnc12)C(Cl)(Cl)Cl` (stereo not drawn): the call was inactive.

Take `CCCOc1ccc2c3c(c(=O)oc2c1OCCC)CCCC3`: the compound was classed as inactive.

On to `COc1ccc(/C=N/N2CCN(Cc3ccccc3)CC2)cc1`, for which the compound was classed as inactive.

As for `C/C(=N\Nc1nc(C)cc(-c2ccccc2)n1)c1ccccc1`, the result was inactive.

Turning to `C/C(=N\Nc1nc(C)cc(-c2ccccc2)n1)c1ccc(F)cc1`, the result was inactive.

Regarding `C=CC[C@@H](CC(=O)N(CCO)Cc1ccccc1)C(=O)N[C@H](COC(=O)[C@@H](CC=C)CC(=O)OC(C)(C)C)c1ccccc1`, the compound was called inactive.

On to `Cc1cc(C)n(-c2nc(NC(C)(C)C)nc(NC(C)(C)C)n2)n1`, for which the compound was classed as inactive.

Turning to `NNC(=S)Nc1ccc(OC(F)(F)F)cc1`, the outcome was inactive.

For `COc1ccc(NC(=O)N(C)C[C@H]2Oc3c(NS(=O)(=O)c4ccc(F)cc4)cccc3C(=O)N([C@H](C)CO)C[C@@H]2C)cc1`, the compound was classed as inactive.

Take `COC(=O)c1sccc1S(=O)(=O)Nc1ccc(N2CCCCC2)cc1`: the compound was classed as inactive.

For the compound `c1ccc(-c2nnc(CSc3ccc4c(c3)OCCO4)o2)cc1`, the result was inactive.

In the case of `Fc1cccc(Cl)c1-c1nnc2ccc3ccccc3n12`, the result was inactive.

As to `Nc1ccc(Nc2ccccc2)cc1`, the compound was called inactive.

In the case of `Cc1ccc(S(=O)(=O)Nc2ccc(C(OC(=O)c3ccccc3[N+](=O)[O-])(C(F)(F)F)C(F)(F)F)cc2)cc1`, the call was inactive.

As to `CCN(CC)S(=O)(=O)c1cccc(NC(=O)c2cc(-c3cccs3)nn2-c2ccccc2)c1`, the compound was called inactive.

As for `c1ccc(N2CCN(CC3CCCCC3)CC2)cc1`, the outcome was inactive.

On to `CCCCOC(=O)c1ccc(NC(c2ccc(C)cc2)P(=O)(OC)OC)cc1` (stereo not drawn), for which the compound was called inactive.

With `Cc1ccc(C2CC(c3cccc(C)c3)n3nc(N)nc3N2)cc1` (stereo not drawn), the outcome was inactive.

On to `COc1ccc(C2CC(c3cccc(C)c3)n3nc(N)nc3N2)cc1` (stereo not drawn), for which the compound was called inactive.

As to `CCOC(=O)CSc1nc2c(c(=O)[nH]1)C(C)(CC)Cc1ccccc1-2` (stereo not drawn), the call was inactive.

`O=C(O)c1ccc(/C=C2\SC(=S)N(Nc3ccccc3)C2=O)cc1`: the call was inactive.

For `CN1N=C(C(C)(C)C)CSC1=Nc1ccccc1`, the compound was called inactive.

In the case of `CC(=O)c1c(C)n(CC(=O)NCc2ccco2)c2ccccc12`, the compound was called inactive.

Consider `Cc1ccc(N2C(=O)CSC2c2cccnc2)c(Cl)c1` (stereo not drawn), for which the call was inactive.

Take `CN(C)c1ccc(NC(=S)NC23CC4CC(CC(C4)C2)C3)cc1`: the compound was classed as inactive.

Consider `COc1ccccc1NS(=O)(=O)c1cccc(NC(=O)c2[nH]c(C)c(C(C)=O)c2C)c1`, for which the outcome was inactive.

With `O=C(CC1CC2CCC1C2)NCCc1ccc(Cl)cc1` (stereo not drawn), the call was inactive.

Turning to `CNC(=S)N(Cc1cccs1)Cc1cc2cc(OC)c(OC)cc2[nH]c1=O`, the call was inactive.

`CCN(CC)c1ccc(N=Cc2ccccc2[N+](=O)[O-])cc1`: the outcome was inactive.

On to `CC1CC(=O)N(c2ccc(Br)cc2)C(=O)C1`, for which the outcome was inactive.

For the compound `Cn1cccc1/C=N/NC(=O)Cc1cccs1`, the outcome was inactive.

With `CCOC(=O)c1sc(SC)c2c1CCC/C2=N/OC`, the call was inactive.

For the compound `COc1cnc(-c2ccccn2)nc1N(C)c1ccccc1`, the call was inactive.

Regarding `O=C(CCCCC(=O)Nc1ccc(F)cc1F)Nc1ccc(F)cc1F`, the result was inactive.

Turning to `C/C(=N\Nc1nc(-c2ccccn2)nc2ccccc12)c1ccc(F)cc1`, the result was inactive.

On to `O=C(c1ccc(F)c(S(=O)(=O)N2CCOCC2)c1)N1CCN(c2ccc(F)cc2)CC1`, for which the result was inactive.

Consider `CC1=C(C(=O)OCCNC(=O)c2ccccc2O)C(c2ccccc2[N+](=O)[O-])C(C(=O)OCC2CCCO2)=C(C)N1` (stereo not drawn), for which the call was inactive.

Consider `COc1ccc(CN(C)C(=O)c2ccc(NS(=O)(=O)c3ccc(F)cc3)cc2)c(OC)c1OC`, for which the outcome was inactive.

`CC[C@@H]1C/C=C\Cc2ccccc2[C@H](C(=O)C[C@@H](O)CC(C)=O)OC1=O`: the compound was classed as inactive.
